Laboratory results published in the supplement of paper PMC6522484.
± gives the standard deviation of the averaged measurements.

Experiments:
[1] = system: DLD1; experiment: cell viability (CellTiter-Glo) relative to plate median (fraction of plate median); higher = more viable cells; conditions: 5 µM; treatment time 24 h; reporter: 7TFP
Procedure, shortened: (§1)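 Cells were seeded in 384-well plates; these were colorectal cancer lines stably transduced with lentiviral 7TFP or TCF4/Wnt firefly luciferase reporters. After 24 h, library compounds went in at a final 5 µM, and exposure lasted 24 h. Parallel plates were then read for firefly luciferase or CellTiterGlo luminescence, each well normalised to its plate median, with two independent replicates averaged.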

[2] = system: HCT116; experiment: as above; conditions: 5 µM; treatment time 24 h; reporter: TCF4/Wnt
Procedure, shortened: as §1

[3] = system: SW480; experiment: as above; conditions: 5 µM; treatment time 24 h; reporter: 7TFP
Procedure, shortened: as §1

[4] = system: DLD1; experiment: TCF/Wnt firefly luciferase reporter signal relative to plate median (fraction of plate median); higher = higher Wnt reporter signal; conditions: 5 µM; treatment time 24 h; reporter: 7TFP
Procedure, shortened: as §1

[5] = system: SW480; experiment: as above; conditions: 5 µM; treatment time 24 h; reporter: 7TFP
Procedure, shortened: as §1

Compound | cell viability [1] | cell viability [2] | cell viability [3] | TCF/Wnt firefly luciferase reporter signal [4] | TCF/Wnt firefly luciferase reporter signal [5]
Cc1oc(=O)c2c(O)cccc2c1CO [8-Hydroxy-4-hydroxymethyl-3-methyl-isocumarin] | 0.926 ± 0.032 | 0.925 ± 0.027 | 0.98 ± 0.021 | 1.01 ± 0.13 | 0.993 ± 0.0099
Nc1nc(=O)c2nc(CNc3ccc(C(=O)N[C@@H](CCC(=O)O)C(=O)O)cc3)cnc2[nH]1 | 1.07 ± 0.057 | 0.977 ± 0.075 | 1.03 ± 0.044 | 1.01 ± 0.098 | 1.05 ± 0.12
C[C@H]1[C@H](C)CC[C@]2(C(=O)O)CC[C@]3(C)C(=CC[C@@H]4[C@@]5(C)C[C@@H](O)[C@H](O)[C@@](C)(CO)[C@@H]5[C@H](O)C[C@]43C)[C@H]12 | 1.01 ± 0.048 | 1.09 ± 0.099 | 0.985 ± 0.0085 | 0.919 ± 0.05 | 1.045 ± 0.0071
CCC(=O)O[C@H]1[C@H](O[C@@H]2[C@@H](C)[C@H](O[C@H]3C[C@@](C)(OC)[C@@H](O)[C@H](C)O3)[C@@H](C)C(=O)O[C@H](CC)[C@@](C)(O)[C@H](O)[C@@H](C)C(=O)[C@H](C)C[C@@]2(C)O)O[C@H](C)C[C@@H]1N(C)C | 0.989 ± 0.058 | 0.93 ± 0.011 | 1.01 ± 0.016 | 0.9955 ± 0.0064 | 1.11 ± 0.014
C[C@@H]1CC(=O)c2c(ccc3c2C(=O)c2cccc(O)c2C3=O)C1 [Ochromycinone (Isoform C, Compound ID 7613)] | 1.02 ± 0.091 | 1.08 ± 0.099 | 1.1 ± 0.064 | 1.09 ± 0.13 | 1.04 ± 0.11
CC(=O)O[C@@H]1C[C@H]2C(C)(C)[C@@H](O)CC[C@]2(C)[C@H]2CC[C@@]3(C)[C@H](c4ccoc4)OC(=O)[C@H]4O[C@]43[C@@]21C [beta-DIHYDROGEDUNOL] | 0.978 ± 0.028 | 1.08 ± 0.078 | 0.984 ± 0.021 | 1.02 ± 0.035 | 1.12 ± 0.085
CCCCNC(=O)NS(=O)(=O)c1ccc(C)cc1 | 0.85 ± 0.14 | 0.982 ± 0.054 | 0.987 ± 0.033 | 0.931 ± 0.097 | 1.005 ± 0.0071
CN(C)CC/C=C1/c2ccccc2Sc2ccc(Cl)cc21 | 0.835 ± 0.21 | 0.98 ± 0.019 | 0.934 ± 0.016 | 1.07 ± 0.042 | 0.967 ± 0.061
O=C(O)c1cccc(O)c1O | 1.01 ± 0.047 | 1.14 ± 0.035 | 1.02 ± 0.068 | 0.954 ± 0.034 | 0.947 ± 0.0085
CN(C)c1nc(N(C)C)nc(N(C)C)n1 | 0.976 ± 0.076 | 0.97 ± 0.057 | 1.05 | 1.03 ± 0.035 | 1.01 ± 0.09
CC(COc1ccccc1)NC(C)C(O)c1ccc(O)cc1 (stereo not given) | 1.03 ± 0.096 | 0.966 ± 0.091 | 0.916 ± 0.017 | 1.18 ± 0.05 | 1.01 ± 0.076
C=CCCCCCCCCC(=O)O | 1.03 ± 0.072 | 1.08 ± 0.13 | 1 ± 0.022 | 1.01 ± 0.025 | 1 ± 0.037
CCc1ccc2c(O)c3c(cc2c1C(=O)OC)C(=O)c1c(O)ccc(O)c1C3=O | 1.04 ± 0.093 | 1.06 ± 0.099 | 1.14 ± 0.13 | 1.04 ± 0.15 | 0.967 ± 0.029
OCCc1ccccc1 | 0.986 | 0.995 ± 0.05 | 0.959 ± 0.03 | 1.16 ± 0.085 | 1.12 ± 0.092
OC(Cn1cncn1)(Cn1cncn1)c1ccc(F)cc1F | 0.889 ± 0.033 | 0.883 ± 0.069 | 0.9295 ± 0.0064 | 1.09 ± 0.028 | 1.01 ± 0.054
CCCCCCCCCCCCC[N+](C)(C)Cc1ccccc1 | 0.848 ± 0.095 | 0.743 ± 0.028 | 0.96 ± 0.057 | 0.725 ± 0.15 | 0.562 ± 0.074
CC[C@H]1OC(=O)[C@H](C)[C@@H](O[C@H]2C[C@@](C)(OC)[C@@H](O)[C@H](C)O2)[C@H](C)[C@@H](O[C@@H]2O[C@H](C)C[C@H](N(C)C)[C@H]2O)[C@](C)(O)C[C@@H](C)CN(C)[C@H](C)[C@@H](O)[C@]1(C)O | 1.065 ± 0.0071 | 0.8915 ± 0.0035 | 1.01 ± 0.049 | 0.97 ± 0.1 | 1.04 ± 0.12

Compound | cell viability [1] | cell viability [2] | cell viability [3] | TCF/Wnt firefly luciferase reporter signal [4] | TCF/Wnt firefly luciferase reporter signal [5]
C[C@]12CCC[C@H](O1)c1c(cc3c(c1O)C(=O)c1c(O)cc(O)cc1C3=O)O2 [Averufin (Isoform B, Compound ID 7395)] | 1.09 ± 0.14 | 1.01 ± 0.014 | 1.03 ± 0.054 | 1.02 ± 0.035 | 0.942 ± 0.14
OC[C@H]1O[C@H]([S-])[C@H](O)[C@@H](O)[C@@H]1O.[Au+] | 0.945 ± 0.21 | 0.921 ± 0.019 | 1.11 ± 0.021 | 0.891 ± 0.12 | 0.265 ± 0.088
COc1c2c(c(O)c3c4c(c(C)cc13)[C@@H]1O[C@@]3(C(OC)OC)O[C@@H]1[C@@](O[C@H]1CC(O)[C@@](O)(C(C)=O)C(C)O1)(O4)[C@@]3(O)Cn1cnc3nc(N)[nH]c(=O)c31)C(=O)C(O)CC2O[C@H]1CC(C)(O)[C@H](OC(C)=O)C(C)O1 (stereo not given in full) [Gutingimycin] | 0.932 ± 0.022 | 0.966 ± 0.0057 | 0.946 ± 0.059 | 0.87 ± 0.14 | 0.898 ± 0.07
COc1cc(O)c2c(=O)c(O)c(-c3ccc(O)c(O)c3)oc2c1 | 1.06 ± 0.014 | 0.992 ± 0.11 | 1.065 ± 0.0071 | 1 ± 0.12 | 1.045 ± 0.0071
CC(=O)N1CCN(c2ccc(OCC3COC(Cn4ccnc4)(c4ccc(Cl)cc4Cl)O3)cc2)CC1 (stereo not given) | 0.997 ± 0.033 | 0.9685 ± 0.005 | 0.901 ± 0.012 | 1.05 ± 0.05 | 1.01 ± 0.061
CC1=CC(=O)[C@H]2C(C)(C)CCC[C@]2(C)[C@@]1(O)CCc1ccoc1 | 0.976 ± 0.016 | 1.07 ± 0.15 | 0.998 ± 0.018 | 1.1 ± 0.099 | 0.95 ± 0.043
O=C(Cc1cccs1)N[C@@H]1C(=O)N2C(C(=O)[O-])=C(C[n+]3ccccc3)CS[C@H]12 | 0.979 ± 0.073 | 0.944 ± 0.057 | 1.01 | 0.9975 ± 0.0035 | 0.889 ± 0.0057
CCCNC(=O)NS(=O)(=O)c1ccc(Cl)cc1 | 1.03 ± 0.11 | 0.991 ± 0.042 | 1.07 ± 0.2 | 0.968 ± 0.013 | 0.945 ± 0.016
Clc1ccc(CSC(Cn2ccnc2)c2ccc(Cl)cc2Cl)cc1 (stereo not given) | 1.01 ± 0.015 | 0.932 ± 0.14 | 0.954 ± 0.11 | 0.88 ± 0.035 | 0.952 ± 0.036
NS(=O)(=O)c1cc(C2(O)NC(=O)c3ccccc32)ccc1Cl (stereo not given) | 1.02 ± 0.067 | 1.02 ± 0.036 | 0.986 ± 0.1 | 0.958 ± 0.13 | 0.981 ± 0.025
CC(=O)O[C@]1(C(C)=O)CC[C@H]2[C@@H]3C=C(C)C4=CC(=O)CC[C@]4(C)[C@H]3CC[C@@]21C | 0.988 ± 0.088 | 0.971 ± 0.037 | 0.984 ± 0.037 | 1.03 ± 0.086 | 1 ± 0.04
COc1cc(-c2coc3cc(O[C@@H]4O[C@H](CO)[C@@H](O)[C@H](O)[C@H]4O)c(OC)c(O)c3c2=O)cc(O)c1OC | 1.1 ± 0.057 | 1.12 ± 0.078 | 1.09 ± 0.014 | 1.01 ± 0.15 | 0.885 ± 0.023
Cc1cc(OC(=O)c2c(C)cc(O)cc2O)cc(O)c1C(=O)O | 1.08 ± 0.099 | 1.03 ± 0.035 | 1.1 ± 0.071 | 1.03 ± 0.18 | 1.06 ± 0.05
CC[C@H]1OC(=O)C[C@@H](O)[C@H](C)[C@@H](O[C@@H]2O[C@H](C)[C@@H](O[C@H]3C[C@@](C)(O)[C@@H](O)[C@H](C)O3)[C@H](N(C)C)[C@H]2O)[C@@H](CC=O)C[C@@H](C)C(=O)/C=C/C(C)=C/[C@@H]1CO[C@@H]1O[C@H](C)[C@@H](O)[C@@H](OC)[C@H]1OC | 0.947 ± 0.046 | 1.08 ± 0.021 | 1.07 ± 0.021 | 1.1 ± 0.099 | 1.035 ± 0.0071
CC(=O)N[C@@H](C=O)[C@@H](O)[C@H](O)[C@H](O)CO | 1.04 ± 0.021 | 1.06 ± 0.014 | 0.945 ± 0.013 | 1.18 ± 0.035 | 1.2 ± 0.057
C[n+]1c2cc(N)ccc2cc2ccc(N)cc21 | 1.05 ± 0.014 | 0.951 ± 0.084 | 1.08 ± 0.042 | 1.4 ± 0.27 | 1.01 ± 0.08
